Giardia killer – kills Giardia lamblia; Giardia lamblia trophozoite viability; actives 0.15% (n = 340,000); activity change, % at 7.66 µM, hits read low; in the data active means activity change below about -80%; inconclusive means between about -30% and that limit;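 further: parasites exposed to compound for two days anaerobically before the ATP read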
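Luminescent ATP signal served as the viability read-out, measured 15-30 min after adding ATP detection reagent to trophozoites that had been incubated with compounds for 48 hrs at 37 deg C anaerobically at 100 cells/well.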
MCF10A rerep – induces DNA re-replication in MCF 10a normal breast cells; MCF 10A DNA re-replication, Hoechst nuclear intensity, 48 h; Potency, µM (doses to about 46.1 µM), hits mostly activators; actives 2.9% (n = 350,000); further: nearly all actives have a fitted effect of over 50% in size
uPA surface inh – cell surface uPA generation inhibition. AID 540303. actives 0.31% (n = 330,000). Potency, µM (series often up to 38.3 µM), hits mostly inhibitors. cell surface uPA generation assay, qHTS; active means well fitted inhibition curve with a large enough effect; inconclusive means small, poorly fitted or top-dose-only effect; inactive means no such curve, though single readings can be large or run the other way; tested in mouse RAW 264.7 cells; further: nearly all actives have a fitted effect of over 55% in size
SW480 rereplic – inducers of DNA re-replication in SW480 colon cancer cells; Potency, µM (doses to about 46.1 µM), actives largely listed as activators; actives 1.8% (n = 340,000); SW480 DNA re-replication, Hoechst DNA content imaging, 48 h; further: nearly all actives have a fitted effect of over 55% in size
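Image-based read-out: total Hoechst fluorescence of nuclei (405 nm excitation, 500-530 nm emission), with hits raising the fraction of high-intensity nuclei. SW480 colon cells incubated 48 hr with compounds at 37 C.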
A number is an active result; n = inactive; u = inconclusive; x = no result shown. Shown are actives, neighbours in structure and some others; about 4.3% of the full set was active somewhere. Unless noted, the call rests on the fitted dose curve; in most records, active means well fitted activation curve with a large enough effect; inconclusive means small, poorly fitted or top-dose-only effect; inactive means no such curve, though single readings can be large or run the other way.

SMILES | Giardia killer | MCF10A rerep | uPA surface inh | SW480 rereplic
C=CCOc1ccc(/C=C2\SC(=Nc3cccnc3)NC2=O)cc1 | n | n | n | n
COc1ccc(CCNC(=O)CSc2ccsc2[N+](=O)[O-])cc1OC | -89 | n | n | n
O=C(COC(=O)C1CCN(S(=O)(=O)c2ccc3c(c2)OCCO3)CC1)Nc1ccc(C(F)(F)F)cc1 | n | n | n | n
Cc1cc(-c2nc(C)c(C(=O)NNS(=O)(=O)c3ccc(Cl)cc3Cl)s2)no1 | n | n | n | n
COc1cc2c(cc1OC)CN(CCOc1ccc(Br)cc1)CC2 | n | n | n | n
O=C(c1c[nH]c2ccccc12)C(O)C(c1ccccc1)N1CCOCC1 (centres undefined) | n | n | n | n
Cc1nn(Cc2c(F)c(F)c(F)c(F)c2F)c(C)c1NC(=O)c1c(-c2ccccc2)nn(-c2ccccc2)c1C | n | 23.1µM | n | n
CCCN1CNc2c(c(=O)[nH]c(=S)n2CCc2ccc(Cl)cc2)C1 | n | x | x | x
COc1ccc2c(c1)sc(=NC(=O)CS(=O)(=O)c1ccc(F)cc1)n2C | n | n | u | u
Cn1c(/C(C#N)=C/c2ccc(O)cc2)nc2ccccc21 | n | n | u | n
COc1cc(/C=N/NC(=O)c2cc(-c3ccccc3OC(C)C)nc3ccccc23)ccc1O | n | 10µM | n | u
O=C(NCCCN1CCOCC1)c1ccc(S(=O)(=O)Nc2ccccc2)cc1 | n | u | n | n
COc1ccc(S(=O)(=O)N2CCOCC2)c(Cl)c1Cl | n | 7.31µM | n | n
COc1ccccc1-c1cc(C(=O)N/N=C/c2cccs2)c2ccccc2n1 | n | 14µM | n | n
COc1ccc(/C=C(\C#N)C(=O)Nc2cc(C)c(Cl)cc2OC)cc1O | n | u | n | 10µM
CCc1ccc(C2=NNC(=Nc3cccc(S(=O)(=O)N(C)C)c3)SC2)cc1 | n | u | n | 21µM
CCCCN(C)CC(O)Cn1cc(/C=C/C(=O)c2cccs2)c2ccccc21 (centres undefined) | n | 16µM | n | 23µM
COc1ccc(C(=O)/C(C#N)=N/Nc2ccccc2[N+](=O)[O-])cc1 | n | 1.8µM | n | 5.8µM
COc1ccc(S(=O)(=O)N2CCN(c3nc(-c4cccs4)nc4ccccc34)CC2)cc1 | n | x | x | x
CCOc1cc(C2C3=C(CCCC3=O)N(CC(=O)O)C3=C2C(=O)CCC3)ccc1OC | n | u | n | n
Fc1cccc(CSc2ncnc3c2ncn3C2CCCCO2)c1 (centres undefined) | n | u | n | u
CCCN1CNc2c(c(=O)[nH]c(=O)n2CCc2ccc(OC)c(OC)c2)C1 | n | x | x | x
Cc1ccc(CCC(=O)Nc2ccc(Br)cc2)o1 | n | u | u | 15µM
CC1CN(C(=O)c2cc(-c3ccc(Cl)s3)nc3ccccc23)CC(C)O1 (centres undefined) | n | u | n | n
COc1ccccc1N1CCN(S(=O)(=O)c2ccc(-c3ccc(=O)[nH]n3)o2)CC1 | n | n | n | n
SMILES | Giardia killer | MCF10A rerep | uPA surface inh | SW480 rereplic
O=C(Nc1ccc2oc(=O)ccc2c1)c1ccc(-c2cccc([N+](=O)[O-])c2)o1 | n | u | n | 21µM
CCN(CC)c1ccc(NC(=O)c2ccccn2)cc1S(=O)(=O)Nc1ccccc1OC | n | n | n | n
CC(=O)C1=C(S(=O)(=O)c2ccc(C)cc2)CS(=O)(=O)C1 | n | 15µM | n | 15µM
N#C/C(=C(/O)CCl)c1nc2c(s1)CCc1ccccc1-2 | n | 13µM | x | u
Cc1ccc(Cn2c(C(C)Nc3nc(-c4ccc(Cl)c([N+](=O)[O-])c4)cs3)nc3cc(C(F)(F)F)ccc32)cc1 (centres undefined) | n | n | n | 0.92µM
CN(C)c1ccccc1C(=O)c1ccccc1N(C)C | n | 4.1µM | n | 8.2µM
Clc1ccc2c(c1)C(C1=NCCN1)c1ccccc1CS2 (centres undefined) | n | 1.6µM | n | 1.3µM
CC(C)(C)S(=O)(=O)N1C[C@@H]2CC/C=C\C/C(c3ccccc3)=C\2[C@H]1CCO | n | n | n | n
CCc1ccc(-c2cc(C(=O)N/N=C/c3ccco3)[nH]n2)cc1 | n | u | n | n
Cc1ccc2nc(C)cc(Nc3ccc([N+](=O)[O-])cc3)c2c1 | n | 2.9µM | n | 9.2µM
Cc1ccccc1N=C1SC(CC(=O)Nc2ccc3ccccc3c2)C(=O)N1Cc1ccccn1 (centres undefined) | n | n | n | u
Cc1cc(COc2ccccc2)oc1C(=O)O | n | n | n | n
O=S(=O)(c1ccccc1C(F)(F)F)N1CCN(c2nc(-c3cccs3)nc3ccccc23)CC1 | n | x | x | x
CC(NC(=O)/C(C#N)=C/c1cccs1)c1ccccc1 (centres undefined) | n | n | n | n
COc1ccc(C(=O)c2ccc(N(C)C)cc2)c(OC)c1 | n | 2.2µM | x | 4.5µM
Cc1ccc(S(=O)(=O)Nc2cccc(C(=O)NCc3cccnc3)c2)cc1F | n | 2.9µM | 3.2µM | 6.5µM
N#CC(C#N)=C1SC(=Nc2ccccc2)C(=Nc2ccccc2)N1c1ccccc1 | n | 3.26µM | n | u
COC1=C2C[C@H](C)C[C@H](OC)[C@@H](O)[C@@H](C)C=C(C)[C@H](OC(N)=O)[C@@H](OC)C=CC=C(C)C(=O)NC(=CC1=O)C2=O | n | x | x | x
COc1cc2oc3ccc(C#Cc4ccc(N)cc4)cc3c(=O)c2cc1OC | n | 23µM | n | n
Cc1c(-c2cccc(Cl)c2)nc2ccccc2c1C(=O)OC/C(O)=C(\C#N)c1nc2ccccc2[nH]1 | n | 5.2µM | n | u
CCOc1ccc(/C=C/C(O)=C2/C(=O)N(C)C3(C)CC2c2ccccc2O3)cc1OC (centres undefined) | n | u | n | 13µM
Cn1c(/C(C#N)=C/c2ccncc2)nc2ccccc21 | n | u | n | 18.4µM
Cc1cnn(CCC(=O)NNC(=S)Nc2ccccc2)c1 | n | n | x | u
O=C(O)COc1ccc(Cl)cc1C1CCCCC1 | n | n | n | n
O=C(O)/C=C/C(=O)N1CCN(C(=O)/C=C/C(=O)O)CC1 | n | n | n | n
SMILES | Giardia killer | MCF10A rerep | uPA surface inh | SW480 rereplic
O=C(NCc1cccnc1)c1cccc(NS(=O)(=O)c2ccc(Br)cc2)c1 | n | 0.65µM | n | 9.2µM
Cc1ccc(-c2nnn3c2nc(Cl)c2ccccc23)cc1 | n | 4.11µM | n | u
COc1cc(OC)c(N(C)S(=O)(=O)c2cccc(C(=O)OCC(=O)N(C)Cc3ccccc3)c2)cc1Cl | n | n | n | n
O=C(Nc1ccccc1)C(Cc1ccccc1)c1ccccc1 (centres undefined) | n | n | n | n
COc1ccc(-c2cc(C(F)(F)F)n3nc(C(=O)NCCCN4CCOCC4)cc3n2)cc1 | n | u | n | 8.2µM
O=C(O)c1ccc(S(=O)(=O)N(Cl)Cl)cc1 | x | n | x | n
O=C(CSC1=Nc2ccccc2C2CC=NN12)NCc1ccco1 (centres undefined) | n | 21µM | n | u
N#CCC(=O)Nc1ccc(C(=O)OCc2ccccc2Oc2ccccc2)cc1 | n | 20.6µM | n | u
COc1ccc(CCN2CCCC(CN(C)Cc3cc(OC)ccc3OC)C2)cc1 (centres undefined) | n | 0.65µM | n | n
O=C(N/N=C/c1cc(O)ccc1Br)c1cccnc1 | n | n | 10µM | n

Assay outcomes as filed in PubChem BioAssay.
